# From PubChem BioAssay
# NTR1 agonist – NTR1 (human) agonism. P30989. NTR1-U2OS beta-arrestin-GFP spot imaging, agonist mode. activation, % at 20 µM. 330,000 compounds, 0.17% hits;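 active means activation at or above 40% of the spot to cytoplasm intensity ratio, with at least 20 cells analyzed; inconclusive means wells under 20 cells, flagged as cytotoxic or low count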;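 further: 0% = DMSO without peptide and 100% = 100 nM NTR1 peptide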
# VLA-4 inh – inhibition in a human VLA-4 binding assay; VLA-4 expressing cells, ligand binding flow cytometry; inhibition, % (about 7 µM as worked out from the volumes in the protocol); 330,000 compounds, 0.2% hits; AID 2557; in the data active means inhibition above about 50%
# Target sequence (P13612 whole entry, looked up): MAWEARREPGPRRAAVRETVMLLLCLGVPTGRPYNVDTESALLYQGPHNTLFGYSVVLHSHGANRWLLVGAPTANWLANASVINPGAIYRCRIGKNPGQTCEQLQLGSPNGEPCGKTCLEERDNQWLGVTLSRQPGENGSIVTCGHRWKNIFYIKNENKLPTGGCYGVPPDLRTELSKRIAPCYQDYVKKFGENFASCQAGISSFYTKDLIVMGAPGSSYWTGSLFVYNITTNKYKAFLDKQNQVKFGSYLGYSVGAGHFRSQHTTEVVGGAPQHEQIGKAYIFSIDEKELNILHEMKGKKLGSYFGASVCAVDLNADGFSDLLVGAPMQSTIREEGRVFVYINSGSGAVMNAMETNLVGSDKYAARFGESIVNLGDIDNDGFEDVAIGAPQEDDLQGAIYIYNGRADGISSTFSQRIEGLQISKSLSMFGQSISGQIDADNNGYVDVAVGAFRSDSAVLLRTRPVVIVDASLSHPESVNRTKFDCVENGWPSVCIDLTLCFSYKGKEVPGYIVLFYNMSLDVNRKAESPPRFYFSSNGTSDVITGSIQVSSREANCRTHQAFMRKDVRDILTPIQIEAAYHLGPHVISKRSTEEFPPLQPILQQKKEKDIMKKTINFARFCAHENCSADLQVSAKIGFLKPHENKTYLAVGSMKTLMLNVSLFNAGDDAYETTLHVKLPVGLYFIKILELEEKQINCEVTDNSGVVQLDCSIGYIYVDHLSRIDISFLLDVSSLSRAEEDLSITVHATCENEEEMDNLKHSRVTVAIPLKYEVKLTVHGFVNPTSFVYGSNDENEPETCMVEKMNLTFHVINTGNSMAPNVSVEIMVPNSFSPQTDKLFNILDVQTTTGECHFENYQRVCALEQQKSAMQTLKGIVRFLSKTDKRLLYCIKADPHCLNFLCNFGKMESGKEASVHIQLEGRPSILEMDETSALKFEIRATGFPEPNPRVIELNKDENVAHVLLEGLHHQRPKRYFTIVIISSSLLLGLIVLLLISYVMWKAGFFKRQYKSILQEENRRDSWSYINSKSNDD
# DSG3 Ab inh – human desmoglein-3 autoantibody binding inhibition; 310,000 compounds, 0.48% hits; AID 588358; DSG3-coupled beads, scFv-anti-DSG3-GFP binding, flow cytometry; active compounds read low; P32926; binding (percent of control), % at 10 µM;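 active means binding more than 3 SD below its plate's average and above zero; inconclusive means below that plate limit but binding exactly zero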;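 further: hits lower antibody fragment binding to DSG3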
# AI-2 QS modul – modulators of Vibrio harveyi AI-2 quorum sensing system. Vibrio harveyi JMH597 AI-2 luminescence/OD600 ratio, 9 h; active compounds read low; strain lacks LuxN and CqsS sensors; 0 = neutral-control median. activity change, % at 7.5 µM. 300,000 compounds, 0.4% hits. AID 2094; in the data active means activity change below about -75%, passing the limit was not always enough; inconclusive means no clear call, values can overlap the other calls;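 further: luminescence divided by OD600 gain over 9 h not by final OD600 alone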
# JMH597 growth rt – retest Vibrio harveyi JMH597 growth inhibition | OD600 absorbance, 9 h; lacks LuxN and CqsS sensors | 750 compounds, 1% hits | shares compounds with AI-2 QS modul | growth inhibition, % at 7.5 µM;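 active means every replicate shows growth inhibition above 50%; inconclusive means at least half, but not all, replicates pass that cutoff; inactive means fewer than half of replicates pass it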
# BB721 lum counter – retest counter-screen: lowers luminescence of constitutive-QS Vibrio harveyi BB721; shares compounds with AI-2 QS modul; 750 compounds, 95% hits; AID 2727; inhibition, % at 7.5 µM; 9 h;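 active means inhibition above about 80% in every replicate, not just on average, limit read from the data; inconclusive means at least half of replicates past the limit, but not all; inactive means fewer than half of replicates past the limit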
# BB721 growth – retest Vibrio harveyi BB721 growth inhibition; 750 compounds, 3% hits; shares compounds with AI-2 QS modul; OD600 absorbance, 9 h; growth inhibition, % at 7.5 µM; AID 2728;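 active means every replicate shows growth inhibition above 50%; inconclusive means at least half but not all replicates above 50% inhibition; inactive means under half of replicates above 50% inhibition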
# JMH597 AI-2 mod – Vibrio harveyi AI-2 signaling luminescence modulation – JMH597 strain, confirmation | shares compounds with AI-2 QS modul | Vibrio harveyi JMH597 AI-2 quorum sensing luminescence, 9 h; luxN and CqsS knockout, AI-2 only | 750 compounds, 97% hits | inhibition, % at 7.5 µM;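 active means every replicate shows more than 75% inhibition of signal versus neutral control wells; inconclusive means half to three quarters of replicates exceed 75% inhibition; inactive means fewer than half of replicates exceed 75% inhibition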
# Active calls of the source: *; ? = inconclusive; nt = no result shown. Shown are actives, neighbours in structure and some others; about 1.1% of the full set was active somewhere.
SMILES,NTR1 agonist,VLA-4 inh,DSG3 Ab inh,AI-2 QS modul,JMH597 growth rt,BB721 lum counter,BB721 growth,JMH597 AI-2 mod
COc1ccc(C(CC(=O)c2ccc(O)cc2)S(=O)(=O)c2ccc(C)cc2)cc1 (stereo unspecified),2,0,124,-91*,3,96*,-13,97*
COc1ccc(S[C@@H](CCN2CC[C@H](O)CCC2=O)c2ccccc2)cc1,-2,10,103,nt,nt,nt,nt,nt
Cc1nc2ccc(NC(=O)c3cc(Cl)ccn3)cc2s1,0,0,119,10,nt,nt,nt,nt
Cc1cc(S(=O)(=O)Nc2ccc(C(=O)NCCN3CCOCC3)cc2)ccc1F,nt,nt,106,nt,nt,nt,nt,nt
CCc1nnc(NC(=O)CSc2ccc(-c3ccc(F)cc3)nn2)s1,0,4,nt,-93*,-23,90*,-10,93*
CNC(=O)c1ccc(-c2ccc(OC)cc2)s1,1,5,100,4,nt,nt,nt,nt
Cc1ccc(CNc2oc(-c3ccco3)nc2C#N)cc1,-1,8,114,-86*,20,95*,7,98*
CCOC(=O)CC1c2nc3ccccc3cc2CN1C(=O)OCC (stereo unspecified),nt,nt,98,nt,nt,nt,nt,nt
COc1cccc(/C=N\NC(=O)Cn2nnc3ccccc32)c1O,-1,6,104,-29,nt,nt,nt,nt
CCOc1ccc(NC(=O)CN(C)C2=NS(=O)(=O)c3ccccc32)cc1,nt,nt,103,nt,nt,nt,nt,nt
COc1ccc(OC)c(C=NNC(=O)NN=Cc2cc(OC)ccc2OC)c1,nt,nt,102,nt,nt,nt,nt,nt
CN(CC(=O)Nc1ccc(N2CCOCC2)cc1)CC(=O)Nc1ccc(Cl)cc1[N+](=O)[O-],-1,5,99,8,nt,nt,nt,nt
CN1CCN(CCNC(=O)c2ccc(CS(=O)c3ccc(Br)cc3)o2)CC1 (stereo unspecified),nt,nt,108,nt,nt,nt,nt,nt
O=C(c1cc(COc2c(F)cccc2F)on1)N1CCc2ccccc2C1,0,7,91,?,4,87*,8,91*
COc1ccc(/C=C/C(=O)NC(=S)Nc2cc3oc4ccccc4c3cc2OC)cc1,0,8,90,11,nt,nt,nt,nt
CN1CC(=O)N(CC(=O)Nc2ccc(Cl)c(C(F)(F)F)c2)C1=O,-1,-20,106,-96*,19,99*,13,99*
COc1cc(/C=N\NC(=O)Cn2nnc3ccccc32)cc(OC)c1OC,0,-2,102,-87*,-3,93*,-34,96*
Cc1cc(N2CCOCC2)n2nc(C)c(-c3ccccc3)c2n1,1,-10,nt,nt,nt,nt,nt,nt
CN(C(=O)c1cccc(NC(=O)Cc2ccc(NC(=O)C3CCN(C(=O)C4CCCCC4)CC3)cc2)c1)C1CC1,nt,nt,98,nt,nt,nt,nt,nt
COc1cc(OC)c([N+](=O)[O-])cc1/C=N/NC(=O)c1ccncc1,-1,5,94,45,nt,nt,nt,nt
COC(=O)CSc1nnc(COc2cccc3ccccc23)o1,0,-41,114,-83*,-3,92*,-18,93*
N#Cc1nc(-c2cccs2)oc1NCc1ccc2c(c1)OCO2,3,-14,118,-85*,32,94*,32,96*
COc1cc(-c2nc3ccccn3c2/N=C/c2cc(OC)c(OC)c(OC)c2)ccc1O,1,-8,103,18,nt,nt,nt,nt
Cc1ccc(NC(=O)c2nc[nH]c2C(=O)NCCCCCNC(=O)OC(C)(C)C)cc1,10,7,107,nt,nt,nt,nt,nt
O=C(CCC(=O)Nc1ccccc1)N/N=C/c1ccncc1,0,-13,102,10,nt,nt,nt,nt
SMILES,NTR1 agonist,VLA-4 inh,DSG3 Ab inh,AI-2 QS modul,JMH597 growth rt,BB721 lum counter,BB721 growth,JMH597 AI-2 mod
CC(C)(C)Cc1c(-c2ccc(F)cc2)nc2ccc(Br)cn12,nt,nt,108,nt,nt,nt,nt,nt
CC(C)=CC(=O)OCC(=O)Nc1ccc(SC(F)F)cc1,0,0,104,-87*,19,93*,-3,96*
O=C(Cn1c(=O)oc2ccccc21)N1CCOCC1,2,26,96,11,nt,nt,nt,nt
CC1(C)C(=O)Nc2ccccc2N1C(=O)COC(=O)CCSc1ccccc1,-3,-11,98,-85*,7,92*,-29,95*
CC1(c2ccc3c(c2)OCO3)NC(=O)N(CC(=O)NCCC2=CCCCC2)C1=O (stereo unspecified),0,-2,nt,-87*,12,90*,22,95*
Cc1nc(CNC(=O)c2cc(COc3ccc(F)cc3Cl)on2)cs1,1,12,100,15,nt,nt,nt,nt
COc1ccc(/C=N/NC(=O)Cn2cnc3ccccc3c2=O)cc1OC,1,16,101,-91*,-6,97*,-12,98*
COc1ccc(Cc2nc(-c3ccc(Cl)cc3)no2)cc1,2,15,99,-88*,10,97*,-5,98*
Cc1ccsc1/C=N/Nc1ccc(C(=O)O)cc1,0,5,98,-91*,40,98*,65*,99*
CC1CCCC(C)N1C(=O)COC(=O)c1cc(Br)ccc1Cl (stereo unspecified),2,6,106,4,nt,nt,nt,nt
Cc1ccc(C)c(NS(=O)(=O)c2cc(C(N)=O)ccc2C)c1,2,10,101,15,nt,nt,nt,nt
N#Cc1csc(CCNC(=O)c2ccccc2)n1,nt,nt,100,nt,nt,nt,nt,nt
Cc1cccc2nc(CSc3nc4ccccc4[nH]3)cn12,0,2,88,?,-14,96*,-42,97*
C#CCOc1c(/C=C\c2nc(O)c([N+](=O)[O-])c(=O)[nH]2)cc(Br)cc1OC,0,6,117,4,nt,nt,nt,nt
Cc1cc(C(=O)NNC(=O)c2ccc(S(=O)(=O)N(C)C)cc2)c(C)o1,-1,18,98,-84*,12,88*,12,93*
Cc1ccc(/C=N/Nc2ccc(C(=O)O)cc2)o1,0,1,93,-91*,4,97*,22,98*
COC(=O)[C@H](CC(C)C)NC(=O)Cn1cnc2c(NCc3ccccc3)ncnc21,0,nt,100,nt,nt,nt,nt,nt
COc1ccc(C2N(C(=O)N(C)C)CCN2S(=O)(=O)c2ccc(OC)cc2)cc1 (stereo unspecified),-2,6,nt,26,nt,nt,nt,nt
Cc1ccc(CCC(=O)Nc2ccccc2F)s1,-2,-1,93,-89*,17,94*,3,96*
Cc1ccc(Cn2ncn(-c3ccccc3)c2=O)cc1,0,-6,94,?,4,95*,26,97*
COc1ccc(N2CC(C(=O)Nc3nnc(SCC(=O)N4CCCC4)s3)CC2=O)cc1 (stereo unspecified),0,20,107,17,nt,nt,nt,nt
CC(=O)OC[C@H]1O[C@@H](Oc2cc3ccc(=O)oc3cc2OC(C)=O)[C@H](OC(C)=O)[C@@H](OC(C)=O)[C@@H]1OC(C)=O,nt,nt,104,nt,nt,nt,nt,nt
Cc1nc2ccccc2cc1OCc1ccccc1,3,5,109,-81*,24,93*,?,96*
